In PubChem BioAssay (EPA / NIEHS):
Activity calls are given as the source filed them. Rule for the calls: active = hit-call score of the fitted dose curve at least 0.9, where 1 is the maximum; inactive = score below 0.9.

Experiments:
[1] = read-out: Tissue Factor, F3 (gene 2152); assay: BSK_CASM3C_TissueFactor: BioMAP Diversity Plus: CASM3C Assay for Tissue Factor Biomarker Activity (AID 2283052); conditions: primary human coronary artery smooth muscle cells; actives raise or lower the signal;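 note: cell surface tissue factor protein level read by ELISA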
[2] = read-out: Interferon-gamma inducible Protein 10 (IP10), CXCL10 (gene 3627); assay: BSK_hDFCGF_IP10: BioMAP Diversity Plus: hDFCGF Assay for Interferon-gamma inducible Protein 10 (IP10) Biomarker Activity (AID 2283053); conditions: primary human foreskin fibroblasts; actives raise or lower the signal
Method in brief: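 Primary human foreskin fibroblasts exposed to chemicals for 24 h. IP-10 measured by ELISA; changes fitted bidirectionally against DMSO baseline.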

[3] = read-out: Urokinase-type plasminogen activator receptor (uPAR), PLAUR (gene 5329); assay: BSK_CASM3C_uPAR: BioMAP Diversity Plus: CASM3C Assay for Urokinase-type plasminogen activator receptor (uPAR) Biomarker Activity (AID 2283054); conditions: primary human coronary artery smooth muscle cells; actives raise or lower the signal;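 note: cell-surface uPAR protein level quantified by ELISA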
[4] = read-out: Vascular cell adhesion molecule 1 (VCAM1), VCAM1 (gene 7412); assay: BSK_CASM3C_VCAM1: BioMAP Diversity Plus: CASM3C Assay for Vascular cell adhesion molecule 1 (VCAM1) Biomarker Activity (AID 2283055); conditions: primary human coronary artery smooth muscle cells; actives raise or lower the signal;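 note: VCAM-1 protein level quantified by ELISA on the cells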
[5] = read-out: Collagen III, COL3A1 (gene 1281); assay: BSK_hDFCGF_CollagenIII: BioMAP Diversity Plus: hDFCGF Assay for Collagen III Biomarker Activity (AID 2283056); conditions: primary human foreskin fibroblasts; actives raise or lower the signal
Method in brief: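 Response relative to DMSO, fitted in both directions, reflects ELISA-measured collagen III in human primary skin fibroblasts 24 h after compound addition.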

[6] = read-out: Epidermal growth factor receptor (EGFR), EGFR (gene 1956); assay: BSK_hDFCGF_EGFR: BioMAP Diversity Plus: hDFCGF Assay for Epidermal growth factor receptor (EGFR) Biomarker Activity (AID 2283057); conditions: primary human foreskin fibroblasts; actives raise or lower the signal
Method in brief: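 Primary human foreskin fibroblasts (hDFCGF system), sampled 24 h after dosing; EGFR quantified by ELISA. Bidirectional fit relative to DMSO baseline; SRB total-protein staining in parallel cultures for cytotoxicity.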

[7] = read-out: Interleukin-8 (IL8), CXCL8 (gene 3576); assay: BSK_hDFCGF_IL8: BioMAP Diversity Plus: hDFCGF Assay for Interleukin-8 (IL8) Biomarker Activity (AID 2283058); conditions: primary human foreskin fibroblasts; actives raise or lower the signal
Method in brief: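 Fibroblast monolayers (human foreskin, hDFCGF) received test chemical for 24 h before ELISA detection of IL-8; either increases or decreases relative to DMSO count as activity.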

[8] = BSK_hDFCGF_Proliferation: Cell Proliferation Assessment in the BioMAP Diversity Plus: hDFCGF Assay (AID 2283059); conditions: primary human foreskin fibroblasts;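 note: curves fitted for both rise and fall of signal versus DMSO baseline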
Method in brief: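 Primary human foreskin fibroblasts, sub-confluent; […]; 10% TCA fix, 0.1% SRB stain, A560 total protein. Gain/loss fitted bidirectionally vs DMSO control.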

[9] = read-out: Macrophage colony-stimulating factor (MCSF), CSF1 (gene 1435); assay: BSK_hDFCGF_MCSF: BioMAP Diversity Plus: hDFCGF Assay for Macrophage colony-stimulating factor (MCSF) Biomarker Activity (AID 2283060); conditions: primary human foreskin fibroblasts; actives raise or lower the signal
Method in brief: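 fibroblasts (human foreskin, primary), 24 h post-dose; M-CSF by ELISA; bidirectional fit, DMSO = baseline.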

[10] = BSK_hDFCGF_SRB: Viability Assessment in the BioMAP Diversity Plus: hDFCGF Assay (AID 2283061); conditions: primary human foreskin fibroblasts;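 note: cells exposed to compound for 24 h before the read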
Method in brief: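 SRB-based viability read on primary human skin fibroblasts at 24 h: TCA fixation, 0.1% dye, 560 nm. Gain or loss of signal is fitted against the DMSO negative control.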

[11] = read-out: TIMP metallopeptidase inhibitor 1 (TIMP1), TIMP1 (gene 7076); assay: BSK_hDFCGF_TIMP1: BioMAP Diversity Plus: hDFCGF Assay for TIMP metallopeptidase inhibitor 1 (TIMP1) Biomarker Activity (AID 2283062); conditions: primary human foreskin fibroblasts; actives raise or lower the signal
Method in brief: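 Bidirectional curve fitting against DMSO baseline yielded this endpoint, based on ELISA detection of TIMP-1 in primary human foreskin fibroblasts exposed to compound for 24 h.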

[12] = read-out: Monokine induced gamma interferon (MIG), CXCL9 (gene 4283); assay: BSK_hDFCGF_MIG: BioMAP Diversity Plus: hDFCGF Assay for Monokine induced gamma interferon (MIG) Biomarker Activity (AID 2283063); conditions: primary human foreskin fibroblasts; actives raise or lower the signal
Method in brief: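 Endpoint derived by bidirectional fitting relative to DMSO; MIG quantified via ELISA in primary human foreskin fibroblasts harvested 24 h after dosing.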

[13] = read-out: Matrix Metallopeptidase 1 (MMP1), MMP1 (gene 4312); assay: BSK_hDFCGF_MMP1: BioMAP Diversity Plus: hDFCGF Assay for Matrix Metallopeptidase 1 (MMP1) Biomarker Activity (AID 2283064); conditions: primary human foreskin fibroblasts; actives raise or lower the signal
Method in brief: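 Primary human foreskin fibroblasts exposed to chemicals for 24 h; MMP1 measured by ELISA. Cytotoxicity tracked by SRB staining in parallel cultures; bidirectional fit relative to DMSO.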

[14] = read-out: Vascular cell adhesion molecule 1 (VCAM1), VCAM1 (gene 7412); assay: BSK_hDFCGF_VCAM1: BioMAP Diversity Plus: hDFCGF Assay for Vascular cell adhesion molecule 1 (VCAM1) Biomarker Activity (AID 2283065); conditions: primary human foreskin fibroblasts; actives raise or lower the signal;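 for AC50: VCAM-1 protein level quantified by ELISA after 24 h chemical exposure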
Method in brief: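 Measured after 24 h chemical treatment of primary human skin fibroblasts, VCAM-1 was detected by ELISA and concentration-response analysed in both directions versus DMSO vehicle.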

[15] = read-out: Plasminogen activator inhibitor-1 (PAI1), SERPINE1 (gene 5054); assay: BSK_hDFCGF_PAI1: BioMAP Diversity Plus: hDFCGF Assay for Plasminogen activator inhibitor-1 (PAI1) Biomarker Activity (AID 2283066); conditions: primary human foreskin fibroblasts; actives raise or lower the signal
Method in brief: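 Human foreskin fibroblast primary cells, 24 h chemical exposure; PAI-1 measured by ELISA. Bidirectional fitting relative to DMSO; parallel cultures stained with SRB for total protein to flag overt cytotoxicity.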

[16] = read-out: Intercellular Adhesion Molecule 1 (ICAM1), ICAM1 (gene 3383); assay: BSK_KF3CT_ICAM1: BioMAP Diversity Plus: KF3CT Assay for Intercellular Adhesion Molecule 1 (ICAM1) Biomarker Activity (AID 2283067); conditions: primary human keratinocytes with fibroblasts; actives raise or lower the signal
Method in brief: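 Bidirectional curve fitting against a DMSO baseline was applied to ICAM-1 ELISA signal from primary human skin co-cultures harvested 24 h after treatment, with SRB staining of parallel wells for overt cytotoxicity.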

[17] = read-out: Interferon-gamma inducible Protein 10 (IP10), CXCL10 (gene 3627); assay: BSK_KF3CT_IP10: BioMAP Diversity Plus: KF3CT Assay for Interferon-gamma inducible Protein 10 (IP10) Biomarker Activity (AID 2283068); conditions: primary human keratinocytes with fibroblasts; actives raise or lower the signal
Method in brief: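 In a primary skin co-culture of keratinocytes and fibroblasts, IP-10 is quantified by ELISA at 24 h after dosing. SRB staining of parallel wells monitors overt toxicity. Curves are fitted both directions against DMSO.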

[18] = BSK_KF3CT_SRB: Viability Assessment in the BioMAP Diversity Plus: KF3CT Assay (AID 2283069); conditions: primary human keratinocytes with fibroblasts;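 note: total protein by sulforhodamine B staining as a cytotoxicity measure; fitted for both signal gain and loss against DMSO baseline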
Method in brief: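 Human keratinocyte and foreskin fibroblast co-culture exposed to chemical for 24 h. Total protein measured in parallel cultures by 0.1% sulforhodamine B staining after 10% TCA fixation, read at 560 nm; bidirectional fit relative to DMSO.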

[19] = read-out: Interleukin-1 alpha (IL1a), IL1A (gene 3552); assay: BSK_KF3CT_IL1a: BioMAP Diversity Plus: KF3CT Assay for Interleukin-1 alpha (IL1a) Biomarker Activity (AID 2283070); conditions: primary human keratinocytes with fibroblasts; actives raise or lower the signal
Method in brief: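 Primary human keratinocyte plus foreskin fibroblast co-culture, dosed and measured at 24 h in 96-well plates. IL-1a level quantified by ELISA; bidirectional fit relative to DMSO.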

[20] = read-out: TIMP metallopeptidase inhibitor 2 (TIMP2), TIMP2 (gene 7077); assay: BSK_KF3CT_TIMP2: BioMAP Diversity Plus: KF3CT Assay for TIMP metallopeptidase inhibitor 2 (TIMP2) Biomarker Activity (AID 2283071); conditions: primary human keratinocytes with fibroblasts; actives raise or lower the signal
Method in brief: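 Co-culture of human primary keratinocytes and foreskin fibroblasts, measured 24 h after chemical dosing. TIMP-2 quantified by ELISA and fitted in both directions relative to DMSO. Cytotoxicity checked in parallel cultures by SRB total-protein staining.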

Measured: AC50

O=C1CCCCC1
inactive: all assays above

CCN(CC)CCOc1ccc(C(=C(Cl)c2ccccc2)c2ccccc2)cc1
inactive: [6]
active: [1] 31.8 µM | [2] 14.4 µM | [3] 31.1 µM | [4] 31.6 µM | [5] 12.1 µM | [7] 13 µM | [8] 0.123 µM | [9] 10.4 µM | [10] 11.6 µM | [11] 13.6 µM | [12] 13 µM | [13] 13.2 µM | [14] 14.1 µM | [15] 9.48 µM | [16] 14 µM | [17] 13.5 µM | [18] 12 µM | [19] 14.5 µM | [20] 12.6 µM

O=C(O)CN(CC(=O)O)CC(=O)O
not listed: [11] | [20]
inactive: all other assays above

CCCCCCC(C=O)=Cc1ccccc1
active: [2] 32.6 µM | [5] 30.1 µM | [8] 28.9 µM | [10] 31.5 µM | [14] 32 µM | [17] 30.5 µM
not listed: [13] | [20]
inactive: all other assays above

CC(C)(C)c1ccccc1
not listed: [11] | [20]
inactive: all other assays above

Cc1c(C)c2c(c(C)c1O)CCC(C)(COc1ccc(CC3SC(=O)NC3=O)cc1)O2 (configuration not stated)
active: [2] 9.98 µM | [5] 12 µM | [6] 8.04 µM | [7] 27.8 µM | [8] 6.8 µM | [9] 11.7 µM | [10] 19.2 µM | [12] 20 µM | [13] 24.8 µM | [14] 11.8 µM | [15] 8.87 µM | [16] 14.1 µM | [17] 11.3 µM | [18] 13.8 µM | [19] 29.5 µM
inactive: [1] | [3] | [4]

OCC(CO)n1cnc(-c2ccc(F)cc2)c1-c1ccnc(Oc2ccccc2)n1
active: [4] 2.33 µM | [9] 0.148 µM | [13] 0.909 µM | [14] 1.8 µM
inactive: all other assays above
